Residue numbers refer to the chain shown, from its start.
Key:
Test in all cases: yeast three-hybrid, YBZ-1, SC-Leu-His + 0.5 mM 3-AT, 4 days
Conditions in all cases: tags: N-Gal4 AD-HA kept; label: inside an RPR1-promoter hybrid RNA with tandem MS2 sites; ssRNA
PUM1 PUF domain R8-RWK = PUM1 PUF domain R8-RWK (Homo sapiens, UniProt Q14671 828-1176, N1122R;Y1123W;Q1126K)
Method in brief: (§1)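 A centromeric plasmid in strain YBZ-1 co-expressed Pumilio-1 PUF domain libraries, randomized at the three base-contacting residues of each repeat, with matching RNA elements; the strain carries a LexA–MS2 coat fusion and a HIS3 reporter. After four days on SC-Leu (input) or SC-Leu-His + 0.5 mM 3-AT (selection), the repeat regions were PCR-amplified and Illumina-sequenced. The interaction score is the log change in variant frequency from input to selection, using log2 and a pseudocount of 1 where absent.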

PUM1 PUF domain R6-CHR = molecular target: T1, PUM1 PUF domain R6-CHR (Homo sapiens, UniProt Q14671 828-1176, N1043C;Y1044H;Q1047R)
T1 sequence: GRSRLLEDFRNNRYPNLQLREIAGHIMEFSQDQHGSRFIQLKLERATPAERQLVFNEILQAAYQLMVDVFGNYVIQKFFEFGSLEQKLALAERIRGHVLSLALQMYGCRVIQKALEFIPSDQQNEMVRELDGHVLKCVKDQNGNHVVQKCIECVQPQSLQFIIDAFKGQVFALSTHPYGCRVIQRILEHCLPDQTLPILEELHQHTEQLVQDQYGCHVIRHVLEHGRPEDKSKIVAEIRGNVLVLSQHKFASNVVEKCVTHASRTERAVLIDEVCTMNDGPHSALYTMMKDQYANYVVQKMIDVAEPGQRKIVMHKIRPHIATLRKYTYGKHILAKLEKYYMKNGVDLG
Method in brief: as §1

PUM1 PUF domain R8-RFH = PUM1 PUF domain R8-RFH (Homo sapiens, UniProt Q14671 828-1176, N1122R;Y1123F;Q1126H)
Method in brief: as §1

PUM1 PUF domain R4-RHG = PUM1 PUF domain R4-RHG (Homo sapiens, UniProt Q14671 828-1176, N971R;Q975G)
Method in brief: as §1

PUM1 PUF domain R5-MYS = PUM1 PUF domain R5-MYS (Homo sapiens, UniProt Q14671 828-1176, C1007M;R1008Y;Q1011S)
Method in brief: as §1

PUM1 PUF domain R5-TRG = PUM1 PUF domain R5-TRG (Homo sapiens, UniProt Q14671 828-1176, C1007T;Q1011G)
Method in brief: as §1

PUM1 PUF domain R5-GLW = PUM1 PUF domain R5-GLW (Homo sapiens, UniProt Q14671 828-1176, C1007G;R1008L;Q1011W)
Method in brief: as §1

PUM1 PUF domain R5-RRS = PUM1 PUF domain R5-RRS (Homo sapiens, UniProt Q14671 828-1176, C1007R;Q1011S)
Chain of PUM1 PUF domain R5-RRS (Q14671 828-1176 C1007R/Q1011S): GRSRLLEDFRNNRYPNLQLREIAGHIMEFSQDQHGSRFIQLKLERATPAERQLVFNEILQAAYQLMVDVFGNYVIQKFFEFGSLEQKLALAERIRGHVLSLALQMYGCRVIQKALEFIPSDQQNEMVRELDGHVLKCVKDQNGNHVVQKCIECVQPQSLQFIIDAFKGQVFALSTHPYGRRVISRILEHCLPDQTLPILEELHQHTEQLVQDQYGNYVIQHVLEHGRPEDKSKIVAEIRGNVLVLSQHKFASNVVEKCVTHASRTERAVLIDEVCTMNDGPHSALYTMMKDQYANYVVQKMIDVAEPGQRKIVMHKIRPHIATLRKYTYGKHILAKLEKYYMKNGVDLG
Method in brief: as §1

PUM1 PUF domain R4-VSL = PUM1 PUF domain R4-VSL (Homo sapiens, UniProt Q14671 828-1176, N971V;H972S;Q975L)
Method in brief: as §1

PUM1 PUF domain R6-VFQ = molecular target: T2, PUM1 PUF domain R6-VFQ (Homo sapiens, UniProt Q14671 828-1176, N1043V;Y1044F)
T2 sequence: T1 sequence with C216V, H217F, R220Q
Method in brief: as §1

PUM1 PUF domain R6-LWQ = molecular target: T3, PUM1 PUF domain R6-LWQ (Homo sapiens, UniProt Q14671 828-1176, N1043L;Y1044W)
T3 sequence: T1 sequence with C216L, H217W, R220Q
Method in brief: as §1

PUM1 PUF domain R4-VPQ = PUM1 PUF domain R4-VPQ (Homo sapiens, UniProt Q14671 828-1176, N971V;H972P)
Method in brief: as §1

PUM1 PUF domain R5-RGW = PUM1 PUF domain R5-RGW (Homo sapiens, UniProt Q14671 828-1176, C1007R;R1008G;Q1011W)
Method in brief: as §1

PUM1 PUF domain R5-KGD = PUM1 PUF domain R5-KGD (Homo sapiens, UniProt Q14671 828-1176, C1007K;R1008G;Q1011D)
Method in brief: as §1

PUM1 PUF domain R5-HKE = PUM1 PUF domain R5-HKE (Homo sapiens, UniProt Q14671 828-1176, C1007H;R1008K;Q1011E)
Method in brief: as §1

PUM1 PUF domain R8-RFP = PUM1 PUF domain R8-RFP (Homo sapiens, UniProt Q14671 828-1176, N1122R;Y1123F;Q1126P)
Method in brief: as §1

PUM1 PUF domain R5-GQW = PUM1 PUF domain R5-GQW (Homo sapiens, UniProt Q14671 828-1176, C1007G;R1008Q;Q1011W)
Method in brief: as §1

PUM1 PUF domain R3-RTW = PUM1 PUF domain R3-RTW (Homo sapiens, UniProt Q14671 828-1176, C935R;R936T;Q939W)
Method in brief: as §1

PUM1 PUF domain R2-DWE = PUM1 PUF domain R2-DWE (Homo sapiens, UniProt Q14671 828-1176, N899D;Y900W;Q903E)
Method in brief: as §1

PUM1 PUF domain R1-KSN = PUM1 PUF domain R1-KSN (Homo sapiens, UniProt Q14671 828-1176, S863K;R864S;Q867N)
Method in brief: as §1

“GGCUAGAACUAGUGGAUCCCCCGGCGCCCGGCGGCUCGAGCCCGGGUAAGUGUAAAUAGUCUGCAUGCCGCCGGGCGCCAUGCCUGCAGGUCGACUCUAGAAAACAUG” was tested, and the binding signal (PUM1 PUF domain R8-RWK) was 6.43 log2 enrichment (interaction score), the binding signal (PUM1 PUF domain R6-CHR) was 3.81 log2 enrichment (interaction score) and the binding signal (PUM1 PUF domain R8-RFH) was 4.43 log2 enrichment (interaction score). For the same sequence, the binding signal (PUM1 PUF domain R4-RHG) was 2.69 log2 enrichment (interaction score), the binding signal (PUM1 PUF domain R5-MYS) was 2.4 log2 enrichment (interaction score) and the binding signal (PUM1 PUF domain R5-TRG) was 2.68 log2 enrichment (interaction score). The binding signal (PUM1 PUF domain R5-GLW) was 2.11 log2 enrichment (interaction score), the binding signal (PUM1 PUF domain R5-RRS) was 2.42 log2 enrichment (interaction score) and the binding signal (PUM1 PUF domain R4-VSL) was 2.71 log2 enrichment (interaction score). For the same sequence, the binding signal (PUM1 PUF domain R6-VFQ) was 3.65 log2 enrichment (interaction score) and the binding signal (PUM1 PUF domain R6-LWQ) was 5.83 log2 enrichment (interaction score).

With “GGCUAGAACUAGUGGAUCCCCCGGCGCCCGGCGGCUCGAGCCCGGGUAAGUGUAUAUAGUCUGCAUGCCGCCGGGCGCCAUGCCUGCAGGUCGACUCUAGAAAACAUG” the binding signal (PUM1 PUF domain R4-RHG) was 4.05 log2 enrichment (interaction score) and the binding signal (PUM1 PUF domain R4-VPQ) was 2.78 log2 enrichment (interaction score).

For “GGCUAGAACUAGUGGAUCCCCCGGCGCCCGGCGGCUCGAGCCCGGGUAAGUGUCAAUAGUCUGCAUGCCGCCGGGCGCCAUGCCUGCAGGUCGACUCUAGAAAACAUG”, the binding signal (PUM1 PUF domain R5-RGW) was 2.31 log2 enrichment (interaction score), the binding signal (PUM1 PUF domain R5-KGD) was 3.76 log2 enrichment (interaction score) and the binding signal (PUM1 PUF domain R5-HKE) was 3.67 log2 enrichment (interaction score). For the same sequence, the binding signal (PUM1 PUF domain R5-RRS) was 4.44 log2 enrichment (interaction score).

With “GGCUAGAACUAGUGGAUCCCCCGGCGCCCGGCGGCUCGAGCCCGGGUAAGUGUGAAUAGUCUGCAUGCCGCCGGGCGCCAUGCCUGCAGGUCGACUCUAGAAAACAUG” the binding signal (PUM1 PUF domain R5-RRS) was 1.53 log2 enrichment (interaction score).

“GGCUAGAACUAGUGGAUCCCCCGGCGCCCGGCGGCUCGAGCCCGGGUAAGCGUAAAUAGUCUGCAUGCCGCCGGGCGCCAUGCCUGCAGGUCGACUCUAGAAAACAUG” was tested, and the binding signal (PUM1 PUF domain R8-RWK) was 6.98 log2 enrichment (interaction score), the binding signal (PUM1 PUF domain R8-RFH) was 4.72 log2 enrichment (interaction score) and the binding signal (PUM1 PUF domain R8-RFP) was 5.8 log2 enrichment (interaction score).

“GGCUAGAACUAGUGGAUCCCCCGGCGCCCGGCGGCUCGAGCCCGGGUAAGUGUUAAUAGUCUGCAUGCCGCCGGGCGCCAUGCCUGCAGGUCGACUCUAGAAAACAUG” was tested, and the binding signal (PUM1 PUF domain R5-GQW) was 2.77 log2 enrichment (interaction score), the binding signal (PUM1 PUF domain R5-MYS) was 3.54 log2 enrichment (interaction score) and the binding signal (PUM1 PUF domain R5-TRG) was 2.97 log2 enrichment (interaction score). For the same sequence, the binding signal (PUM1 PUF domain R5-GLW) was 1.6 log2 enrichment (interaction score) and the binding signal (PUM1 PUF domain R5-RRS) was 4.6 log2 enrichment (interaction score).

For “GGCUAGAACUAGUGGAUCCCCCGGCGCCCGGCGGCUCGAGCCCGGGUAAGUGUAAUUAGUCUGCAUGCCGCCGGGCGCCAUGCCUGCAGGUCGACUCUAGAAAACAUG”, the binding signal (PUM1 PUF domain R3-RTW) was 2.38 log2 enrichment (interaction score).

With “GGCUAGAACUAGUGGAUCCCCCGGCGCCCGGCGGCUCGAGCCCGGGUAAGUGUAAAGAGUCUGCAUGCCGCCGGGCGCCAUGCCUGCAGGUCGACUCUAGAAAACAUG” the binding signal (PUM1 PUF domain R2-DWE) was 9.59 log2 enrichment (interaction score).

“GGCUAGAACUAGUGGAUCCCCCGGCGCCCGGCGGCUCGAGCCCGGGUAAGUGUACAUAGUCUGCAUGCCGCCGGGCGCCAUGCCUGCAGGUCGACUCUAGAAAACAUG” was tested, and the binding signal (PUM1 PUF domain R4-RHG) was 4.02 log2 enrichment (interaction score).

“GGCUAGAACUAGUGGAUCCCCCGGCGCCCGGCGGCUCGAGCCCGGGUAAGUGAAAAUAGUCUGCAUGCCGCCGGGCGCCAUGCCUGCAGGUCGACUCUAGAAAACAUG” was tested, and the binding signal (PUM1 PUF domain R6-VFQ) was 8.19 log2 enrichment (interaction score).

With “GGCUAGAACUAGUGGAUCCCCCGGCGCCCGGCGGCUCGAGCCCGGGUAAGUGUAAAUCGUCUGCAUGCCGCCGGGCGCCAUGCCUGCAGGUCGACUCUAGAAAACAUG” the binding signal (PUM1 PUF domain R1-KSN) was 4.24 log2 enrichment (interaction score).
